These results are taken from PubChem BioAssay AID540308 (The Scripps Research Institute Molecular Screening Center, 2011).

Each structure is given as a SMILES string. The whole screen tested about 360,000 compounds, of which about 3,500 (0.97%) were called active.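 The calls were made as follows: active = activation above a per-plate cutoff, the mean activation of sample wells on that plate plus 3 SD (cut at about 8% in these data); inactive = the rest.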 Many of the other results were omitted from the sample, so actives are more common in it than they were.

Sequence of Melanocortin receptor 4 (Homo sapiens) (P32245 whole entry, looked up): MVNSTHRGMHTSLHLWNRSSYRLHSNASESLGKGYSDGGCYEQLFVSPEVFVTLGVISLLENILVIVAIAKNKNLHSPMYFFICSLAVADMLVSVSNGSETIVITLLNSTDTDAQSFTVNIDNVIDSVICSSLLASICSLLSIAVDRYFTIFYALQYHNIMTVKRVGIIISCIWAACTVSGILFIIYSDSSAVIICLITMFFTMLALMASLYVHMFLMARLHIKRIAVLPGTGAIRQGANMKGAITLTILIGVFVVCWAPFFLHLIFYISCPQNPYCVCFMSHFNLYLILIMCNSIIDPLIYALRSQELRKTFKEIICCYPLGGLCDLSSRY

This experiment concerns the target Melanocortin receptor 4 (Homo sapiens) (UniProt P32245). Kind of experiment: activators of MC4R beta-arrestin recruitment – cell-based, luminescence, agonist arm of biased-ligand search, primary screen (AID 540308). The settings on record: U2OS MC4R beta-arrestin complementation, at 8.9 µM, active compounds read high, percent of melanotan II response, DMSO zero.
Take `Cc1ccc(C(O)c2ncc(-c3ccccc3F)[nH]2)cc1F` (stereo unspecified): the activation was -0.39% (inactive). To `CCn1c(SCC(=O)Nc2cccc(F)c2)nnc1-c1cc2cc(Br)ccc2o1` belongs 14.9% (active); to `N/C(=N\OC(=O)Cc1ccccc1[N+](=O)[O-])c1ccc(Br)cc1`, -1.47% (inactive); to `Clc1ccc2nc(-c3ccccc3)nc(C(Cl)Cl)c2c1`, 1.35% (inactive). For `CCc1cc2c(N3CCN(c4nnc(CC)s4)CC3)ncnc2s1` the value was 1% (inactive); for `C=CCn1c(SCC(=O)c2ccc(Br)cc2)nnc1C(C)NC(=O)Cc1ccc(OC)cc1` (stereo unspecified), 9.94% (active). For `COc1ccc(S(=O)(=O)NC(=O)C2(C)CCN2C(=O)c2ccccc2CCc2ccccc2)cc1` (stereo unspecified) the value was -2.22% (inactive). Consider `COc1cccc(CNCCc2c[nH]c3ccccc23)c1OCc1ccccc1F`, for which the activation is 10.3% (active). For `Cc1ccc(-c2cnc(C(O)c3cccc(C)c3C)[nH]2)cc1` (stereo unspecified) the value was -0.77% (inactive); for `CCc1nc2ccc(C(=O)Nc3cc(-c4ccccc4)ccc3OC)cn2c1N(CC)CC(=O)N(C)C`, 1.77% (inactive).

`O=C(Nc1ccon1)c1nc[nH]c1C(=O)NCc1ccccc1`: the activation was -0.8% (inactive).

For `COc1ccc(-c2sc3ccc(OC)cc3c2C#Cc2ccccn2)cc1`, the activation is -2.74% (inactive). For `Cc1noc(C)c1C(=O)N1CCC1(C)C(=O)NS(=O)(=O)c1ccc(C#N)cc1` (stereo unspecified) the value was -1.23% (inactive); for `CCCCNC(=O)CSc1nc2n[nH]c(C)c2c(=N)n1-c1cccc(Cl)c1C`, -1.55% (inactive). For `Cc1ccccc1N/N=C/c1ccc(N2CCOCC2)cc1` the value was -1.27% (inactive); for `CCN(CC(=O)Nc1c(F)cccc1F)C(=O)c1ccc(S(=O)(=O)N2CCCCC2)cc1`, -2.71% (inactive).

Turning to `O=C(Nc1cccc2cccnc12)c1ccc2sc([C@H]3C[C@H](O)[C@@H](CO)O3)nc2c1`, the activation is 0.55% (inactive). For `CC(C)Nc1ncnc2c1nnn2Cc1ccccc1` the value was -0.12% (inactive). For `COC(=O)c1c(C)[nH]c(C(=O)/C=C/c2ccc(Cl)cc2)c1C` the value was 30.6% (active); for `COc1ccccc1CNc1nc(Nc2ccccc2Cl)c2sccc2n1`, 0.15% (inactive); for `c1cc(-c2ccc3[nH]ccc3c2)n2ccnc2c1`, -0.92% (inactive). With `CSCCC(Nc1ccc(S(=O)(=O)N2CCOCC2)cc1[N+](=O)[O-])C(=O)OCC(=O)N(C(C)C)C(C)C` (stereo unspecified), the activation is -3.39% (inactive). For `CC1(C(=O)NCc2ccc3c(c2)OCO3)CCN1C(=O)Cc1cccs1` (stereo unspecified) the value was 0.72% (inactive); for `COc1ccc(NC(=O)CCCC2CCCCC2)c(OC)c1`, -1.23% (inactive). Take `COc1ccc(CNc2nnnn2C)cc1`: the activation is -2.31% (inactive). As to `CSc1nc2sc3c(c2c(=O)[nH]1)CCc1ccccc1-3`, the activation is 12.4% (active). To `CN(C)c1cccc(NC(=O)c2ccc(-c3ccc(F)c(F)c3)c3ccoc23)c1` belongs 0.91% (inactive); to `CCOC(=O)C1(C)CCCN(C(=O)c2ccc(F)c(Cl)c2)C1` (stereo unspecified), -0.39% (inactive); to `Cn1c(Nc2ccc(F)cc2)nc2cc(-c3ccsc3)sc2c1=O`, 2.85% (inactive).

On to `CCC(=O)c1ccc(OCC(=O)Nc2ccc(N3CCCCC3)cc2)cc1`, for which the activation was 3.06% (inactive). For `COc1ccc(CN(Cc2ccc(OC)cc2)C(=O)c2cccs2)cc1` the value was -3.4% (inactive); for `CC(OC(=O)c1cccc(S(=O)(=O)N2CCOCC2)c1)C(=O)NCC1CCCCC1` (stereo unspecified), 0.27% (inactive); for `CCS(=O)(=O)Nc1cccc(-c2cc(-c3ccccc3)c3cc(C)ccc3n2)c1`, 8.87% (active). To `Cc1ccc(C)c(N2CCN(S(=O)(=O)c3c(C)[nH]c(C)c3C(=O)N3CCCC3)CC2)c1` belongs -0.89% (inactive). For `COc1cc(NC(=O)c2ccc(-c3csc(C)n3)cc2)c(OC)cc1Cl` the value was 9.13% (active); for `COc1cccc(NC(=O)CN(C)C(C)C(=O)Nc2ccc(C#N)cc2)c1` (stereo unspecified), -2.21% (inactive); for `COc1cc(Cn2c3ccc(NC(=O)CC(C)c4ccccc4)cc3c(=O)n2C)ccc1F` (stereo unspecified), 1.46% (inactive). `CCCCN(C=O)c1c(CC)nc2c(OCCC3CCCCC3)cccn12`: the activation is -0.53% (inactive). For `CC(C)CN1CCC1(C)C(=O)Nc1ccc(OC(F)F)cc1` (stereo unspecified) the value was 0.55% (inactive); for `COc1cccc(CNc2nc(NCc3ccccc3OC)nc3ccsc23)c1`, -1.7% (inactive); for `COc1ccc(/C=C/C(=O)OCC(=O)NC2CCCCCC2)cc1OC`, 0.56% (inactive). With `COc1ccc(NC(=O)C2Cc3c(-c4ccc5c(c4)OCO5)ccnc3O2)cn1` (stereo unspecified), the activation is 2.24% (inactive).

Take `Cc1nc(-c2nnc(SCC(=O)Nc3cc(C(F)(F)F)cc(C(F)(F)F)c3)n2C)cs1`: the activation is 10.2% (active). To `Cc1cc(NC(=O)CSCC(=O)NC(C)c2ccccc2)no1` (stereo unspecified) belongs 3.59% (inactive). For `CCCNC(=O)C1(C)CCN1C(=O)C1(c2ccccc2)CC1` (stereo unspecified) the value was 1.14% (inactive).

Consider `COc1cccc(C(NC(C)=O)c2nc(-c3cnc4ccccc4c3)cs2)c1` (stereo unspecified), for which the activation is -2.35% (inactive).

In the case of `CC(=O)Nc1cccc(-c2cc(NC=O)c3ncc(-c4ccc(F)c(Cl)c4)n3c2)c1`, the activation was 5.15% (inactive). Take `CCCCCNC(=O)c1cccnc1SCC(=O)Nc1ccccc1OC`: the activation is -0.84% (inactive). For `Cc1ccc(-c2csc(SCC(=O)Nc3cc(C)on3)n2)cc1` the value was 12.5% (active); for `Cc1cccc(CNC(=O)c2sc(=O)n(Cc3ccccc3C)c2C)c1`, 0.16% (inactive); for `Cc1cccc(NC(=O)CN2CCN(CC(=O)NCC3(N4CCCCC4)CCCCC3)CC2)c1C`, -0.84% (inactive).

`Cc1ccc(S(=O)(=O)NCCC(=O)NCc2ccc(Cl)cc2)cc1C`: the activation was -1.43% (inactive). To `CC(C)Oc1cc(F)ccc1-c1cc(C(=O)Nc2cccc(Cl)c2)[nH]n1` belongs 0.52% (inactive); to `Cc1ccc(NC(=O)NC(=O)N(C2CCCCC2)S(=O)(=O)c2ccccc2)cc1`, 9.21% (active); to `COc1cc(NC(=O)c2cc(-c3ccc(F)cc3OC(C)C)n[nH]2)cc(OC)c1OC`, 3.09% (inactive).

Turning to `CC(=O)c1sc(NC(=O)CCCOc2ccccc2C)nc1C`, the activation was 9.6% (active). To `COc1ccc(C(CCN(Cc2ccc(OC)c(OC)c2)C(=O)CCl)c2ccccc2)cc1` (stereo unspecified) belongs 22.9% (active). For `CC(=O)Nc1cnc(-c2ccc(O)cc2C)cn1` the value was -2.1% (inactive); for `O=C(Nc1cccc(Cc2ccccc2)c1)Nc1ccc2nc([C@@H]3O[C@H](CO)[C@@H](O)[C@H](O)[C@H]3O)[nH]c2c1`, -0.22% (inactive). To `CSc1ccc(/C=N/NC(=O)c2cccc(Cl)c2)cc1` belongs 1.13% (inactive); to `CC(=O)NN=C(C)c1ccc(NC(=O)C2CC2)cc1`, -0.71% (inactive); to `Cc1cc(C)cc(C(=O)OCC(=O)NCCNC(=O)COC(=O)c2cc(C)cc(C)c2)c1`, 12% (active).

Turning to `CCc1nc2ccc(C(=O)NCc3ccc(OC)cc3)cn2c1N(CC)Cc1cccc(Br)c1`, the activation was -1.05% (inactive).

On to `Cn1c(-c2ccc(F)cc2)cnc1SCC(=O)NCc1ccco1`, for which the activation is -1.34% (inactive). To `COc1ccc2oc(=N)c(C(=O)Nc3ccc(Br)cc3)cc2c1` belongs 1.15% (inactive). To `CCOC(=O)C1CCCN(C(=O)c2cc(-c3cccs3)oc2C)CC1` (stereo unspecified) belongs 1.53% (inactive).

Take `Fc1ccccc1COc1ccccc1CNCc1ccncc1`: the activation was -1.5% (inactive). `CCCn1c(C)cc(/C=C(\C#N)C(=O)OCC(=O)Nc2cc(OC)c(OC)c(OC)c2)c1C`: the activation is 1.33% (inactive).

Consider `CC(=O)N1CCN(C(=O)c2cc(-c3ccc(C)o3)nc3ccccc23)CC1`, for which the activation is -2.54% (inactive). For `CCN1CCN(CCNC(=O)c2ccc3c(c2)NC(=O)/C(=C\c2cccc(Cl)c2)S3)CC1` the value was -0.09% (inactive); for `Cc1ccc2[nH]cc(CCNC(=O)c3ccc([N+](=O)[O-])cc3)c2c1`, -2.01% (inactive). To `Brc1ccc(-c2csc(N/N=C/c3cccnc3)n2)cc1` belongs 11.6% (active). For `CCc1nc2c(OCc3ccc(C(=O)OC)cc3)cccn2c1N(C)C(=O)C(C)C`, the activation is 1.62% (inactive).

`CSc1ncccc1C(=O)Nc1nc2ccc(F)cc2s1`: the activation is -1.02% (inactive). Consider `O=C(Cn1cnc2c(nnn2-c2ccccc2)c1=O)N1CCC(Cc2ccccc2)CC1`, for which the activation was 11.7% (active). Consider `Cc1ccccc1CN1C(=O)c2ccccc2Sc2ccc(C(=O)NCCCN3CCOCC3)cc21`, for which the activation was 3.09% (inactive). For `CC(=O)c1ccc(N2CCN(C(=O)CCNC(=O)Cn3ccc4ccccc4c3=O)CC2)cc1` the value was 2.35% (inactive). For `COCCNC(=O)C1(C)CCCN(Cc2cccc(F)c2)C1` (stereo unspecified) the value was -0.59% (inactive); for `Cc1ccsc1/C=N/Nc1ccc(Cl)nn1`, 12.3% (active). To `N#C/C(=C\c1cccnc1)C(=O)Nc1ccc(SC(F)F)cc1` belongs -1.77% (inactive). With `CC1(C(=O)NS(=O)(=O)c2ccccc2)CCN1C(=O)C/C=C/c1ccccc1` (stereo unspecified), the activation was -2.25% (inactive). For `COCOc1cccc(CN2CCC(C)(Oc3ccc(SC)cc3)C2)c1` (stereo unspecified) the value was 0.12% (inactive); for `CCOc1ccc2c(c1)cc(CN(C(=O)CC)C1CCCCC1)c1nnnn12`, 0.48% (inactive). `OC[C@@H]1CN(Cc2ccc(F)cc2)C[C@H](n2cnc3c(NC4CCCC4)ncnc32)O1`: the activation was -2.29% (inactive). To `COc1ccc(OCC(=O)Nc2ccc(N3CCC(C)CC3)cc2)cc1` belongs 10.2% (active); to `Oc1cccc2cc(-c3ccncc3)cnc12`, -1.87% (inactive); to `CCc1nc2c(OCCOc3ccccc3)cccn2c1N(C)C(=O)c1cccs1`, 0.14% (inactive). For `COc1cc(/C=C(/NC(=O)c2ccccc2)C(=O)Nc2cccc(O)c2)c([N+](=O)[O-])cc1OC` the value was 0.1% (inactive); for `COc1cccc(NC(=O)Nc2ccc(F)cc2)c1`, 1.45% (inactive). For `Cc1ccc(S(=O)(=O)N(C)C)cc1NC(=O)COC(=O)c1c(C)noc1C` the value was -0.85% (inactive); for `NC(c1csc(NC(=O)Nc2cccc(C(F)(F)F)c2)n1)C1CCCCC1` (stereo unspecified), 6.14% (inactive).
